# Giardia killer = Small Molecules that selectively kill Giardia lamblia: qHTS; Giardia lamblia trophozoite viability; actives 0.15% (n = 340,000); activity change, % at 7.66 µM, hits read low; in the data active = activity change below about -80%; inconclusive = between about -30% and that limit;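 also: parasites exposed to compound for two days anaerobically before the ATP read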
#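 Luminescence from cellular ATP indicates surviving trophozoites (100 cells/well) following 48 hrs anaerobic compound treatment at 37 deg C; signal develops 15-30 min at room temperature.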
# hERG WT inh = qHTS for Inhibitors of KCHN2 3.1: Wildtype qHTS | actives 0.37% (n = 340,000) | activity change, % at 1.84 µM | AID 720551, 2013 | U2OS, BacMam KCNH2, thallium flux FluxOr; stronger effect = lower value | Voltage-gated inwardly rectifying potassium channel KCNH2 (Homo sapiens), Q12809;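 active = maximum activity change below -70%; inconclusive = maximum activity change between -70% and -50%; inactive = maximum activity change above -50%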
#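 U2OS cells were transduced with wild-type KCNH2 virus (2.03 x 10^8 / mL) for 4 h at room temperature, then cultured overnight at 37 C. Thallium flux was read with FluxOr dye. Rate constants were normalized to DMSO controls.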
# KCNH2 3.1 inh = qHTS for Inhibitors of KCHN2 3.1: Mutant qHTS. Potassium voltage-gated channel subfamily H member 2, brain isoform KCNH2 3.1 (human). U2OS KCNH2 3.1, thallium flux FluxOr; stronger effect = lower value. activity change, % (tested at about 1.8 µM). actives 0.95% (n = 340,000);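 active = maximum activity change below -70%; inconclusive = maximum activity change from -70% to -50%; inactive = maximum activity change above -50%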;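 also: thallium influx rate constant from kinetic fluorescence after stimulation buffer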
#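 Channel expression came from 3.1 mutant virus (1.77 x 10^8 /mL) applied to suspended U2OS cells for 4 h. Flux was tracked with FluxOr dye plus Red40 quencher, and kinetic rate constants normalized to controls.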
# FBPA coupling cs = qHTS Assay for Inhibitors of Fructose-1,6-bisphosphate Aldolase from Giardia Lamblia: Coupling assay counterscreen; coupling enzyme system counterscreen, AmpLite Red fluorescence; actives 0.67% (n = 290,000); activity change, negative = inhibition, % at 58.2 µM, hits read low; in the data active = activity change below about -30%
#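 Activity here indicates interference with the coupling reaction, not aldolase inhibition. Compounds at 57.5 uM final met coupling enzymes for 10 min at RT; substrate and AmpLite Red detection followed, with a 525/598 nm fluorescence read after 20 min.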
# USP1 inh = Inhibitors of USP1/UAF1: Primary Screen | Potency, µM (series often up to 57.1 µM), without a hit: at the top dose activity change, negative = inhibition, most hits filed as inhibitors | actives 0.23% (n = 390,000) | AID 743255, 2014 | Ubiquitin carboxyl-terminal hydrolase 1 (Homo sapiens), O94782 | recombinant USP1/UAF1, Ub-Rhodamine cleavage fluorescence; active = well fitted inhibition curve with a large enough effect; inconclusive = small, poorly fitted or top-dose-only effect; inactive = no such curve, though single readings can be large or run the other way; also: potency is read from the fitted curve at half-maximal effect; nearly all actives have a fitted effect of over 60% in size
#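 1 nM enzyme complex + cpd, 15 min RT; start with Ub-Rho 150nM final; kinetic fluorescence ex 480/em 540, 6 reads q60 s. Buffer 50mM HEPES pH 7.8, 0.5mM EDTA, 0.1 mg/ml BSA, 1mM TCEP, 0.01% Tween-20.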
# An asterisk follows results filed as active; ? = inconclusive; · = no result shown. Hits are enriched below; roughly 1.7% of the tested compounds scored in any of these assays. % is scaled to controls: 0 for no effect and ±100 for the full control effect.
SMILES,Giardia killer,hERG WT inh,KCNH2 3.1 inh,FBPA coupling cs,USP1 inh
Cc1c(C)c2cccnc2c2ncccc12,9,3,-23,·,-14%
CCOC(=O)N1CCN(c2cc(NCCC(=O)O)c3c4c(onc24)-c2ccccc2C3=O)CC1,-2,26,2,-54*,14µM*
O=S(=O)(NCc1csc(-c2ccccc2)n1)c1ccccc1,·,·,·,·,-16%
O=[N+]([O-])c1nn(-c2ccccc2)n(O)c1=NC1CCN(Cc2ccccc2)CC1,-85*,20,13,-4,-1%
Cc1ccc(C)c(NC(=O)Cn2c(=O)n(Cc3nc(C)no3)c(=O)c3cc4c(cc32)OCO4)c1,·,·,·,·,-9%
O=C(NCc1ccccc1)c1cccc(OCC(=O)N2CCN(C(=O)c3ccco3)CC2)c1,10,5,-97*,1,-10%
CN(CC1CCN(CCc2cccc(C(F)(F)F)c2)CC1)C(=O)c1ccccc1,-11,36,-31,1,-10%
CC1(OC(=O)C2CCCC2)C(=O)C=C2C=C(c3ccsc3)N(CCCCO)C=C2C1=O (configuration not stated),-1,6,-10,-37*,?
O=C(CSc1nc2ccccc2c(=O)n1CCCN1CCOCC1)Nc1ccc(F)c(Cl)c1,-6,7,-28,·,-19%
CCCN(Cc1ccc(N(C)C)cc1)CC1CC1,11,-4,1,-50*,-16%
COc1ccc(-n2nc3cc(C)c(N)c(Br)c3n2)cc1,-22,-1,4,-50*,-19%
COC(=O)CCC(=O)OC1(C)C(=O)C=C2C=C(C3CC3)N(CC(C)C)C=C2C1=O (configuration not stated),·,·,·,-45*,·
O=C1NN(c2ccccc2)C(=O)/C1=C\c1ccccc1,3,7,13,1,-11%
COc1cc(SC)ccc1C(=O)Nc1nc2ccccc2[nH]1,-99*,6,7,0,-27%
O=C(N/N=C/c1ccccc1C(=O)O)c1cccc(S(=O)(=O)Nc2cc(Cl)ccc2Cl)c1,-25,2,8,17,-11%
CC(=O)c1ccc(S(=O)(=O)Nc2ccc(N3CCOCC3)cc2)cc1,20,14,-9,1,-26%
Cc1cccc(C)c1NC(=O)CN(C)S(=O)(=O)c1ccc(-c2ccc(=O)[nH]n2)s1,-27,15,-177*,·,-14%
COc1ccc(C2/C(=C(/O)c3ccccc3)C(=O)C(=O)N2c2ccccn2)cc1OC (configuration not stated),-2,-1,-13,5,-11%
Cc1ccc(NC(=O)CN2c3cccc4cccc(c34)S2(=O)=O)cc1,-1,-10,5,·,-4%
Cc1ccc2c(c1)NC(=O)C(CC(=O)Nc1cc(Cl)ccc1C)O2 (configuration not stated),·,·,·,·,8%
O=[N+]([O-])c1ccc(-c2nc(C(Cl)Cl)c3ccccc3n2)cc1,-91*,5,-6,0,-13%
c1coc(CNc2c3c(nc4ncnn24)CCCC3)c1,-2,2,-18,5,-19%
CN(C(=S)NC(=O)c1ccc(Cl)cc1)C1CCCCC1,0,-74*,-15,1,-23%
COCC(=O)N(C)[C@H]1C[C@H]2c3[nH]c4ccccc4c3CCN2C(=O)[C@H]1[C@H](C)O,·,-4,-1,·,-10%
COc1ccc(-n2ncc3c(N4CCCCC4)ncnc32)cc1,-82*,7,-1,-2,-29%
Cc1cn(C)c(CC(=O)N2CCN(c3ccc(F)cc3)CC2)c1C(=O)O,·,·,·,·,0%
COc1cc(/C=C2/NC(=O)N(Cc3ccccc3F)C2=O)ccc1O,-8,-5,-104*,-1,-11%
CCOC(=O)C1(CCOc2ccccc2)CCN(Cc2ccc(F)c(OC)c2)CC1,-12,26,?,1,-9%

# Assay outcomes as filed in PubChem BioAssay.
